40 molecules from PubChem BioAssay (NCATS) can be followed below.

“And” between values parts separate entries of the source, which are not always exact repeats. Equal entries are not always repeated. Inconclusive results are not listed. A call without a number means that no potency is given here. The source made the active and inactive calls. The call rests on the fitted dose curve; in most records, active means well fitted cell-killing curve with a large enough effect; inconclusive means small, poorly fitted or top-dose-only effect; inactive means no such curve, though single readings can be large or run the other way. Peptide text beside a SMILES is read from it.
Potency means the concentration at half of the fitted maximal effect.

A short description of this test: qHTS of pediatric cancer cell lines to identify multiple opportunities for drug repurposing: Primary screen for OHS-50 cells (AID 1347103). Further: nearly all actives have a fitted effect of over 40% in size. To be noted: OHS-50 osteosarcoma viability, CellTiter-Glo luminescence, 48 h; series mostly up to 57.3 µM. The source says: Drug repurposing or repositioning has been offered as a strategy for drug development in oncology programs. This approach has special potential for childhood cancers and other rare or orphan diseases, where the expected return on new drug development has been a disincentive to pharmaceuticals.
In this project we exploit the poly-pharmacology of drugs to discover new indications via phenotypic screening of a panel of 19 well-characterized cell lines derived from solid tumors seen in children and adolescents. The goal is to identify approved drugs with previously unrecognized anticancer properties that has the potential to reveal new mechanisms and biological processes involved in carcinogenesis or drug resistance. We employed a titration-based paradigm (quantitative high-throughput screening or qHTS), where all compounds were tested at multiple concentrations for their effect on cell viability. Concentration-response curves (CRCs) were derived directly from the primary screen, and both potency and efficacy values were used to identify compounds with robust bioactivity profiles. We screened the NIH Chemical Genomics Center (NCGC) Pharmaceutical Collection (NPC) and Mechanism Interrogation Plate (MIPE) small molecule collections of approved and investigational compounds against these cell lines; and measured metabolically active cells after 48 hours of compound treatment as a proxy for cell viability.
Assay Submitter: Nathalia J. Martinez, National Center for Advancing Translational Sciences, National Institutes of Health, Rockville, MD, USA; email: natalia.martinez@nih.gov
[1] Shen, M et al. Quantitative high-throughput phenotypic screening of pediatric cancer cell lines identifies multiple opportunities for drug repurposing. Oncotarget 2017 Dec 19;9(4):4758-4772. PMID 29435139.
The cells were obtained from University of North Carolina (UNC), Pediatric Preclinical Testing Program (PPT), and Coriell Institute (CI).
qHTS cell viability assay:
Cells were assayed in growth media at a density of 500-1,000 cells/well. Five microliters of cells were dispensed into 1,536-well, white, solid-bottom, TC-treated plates (Greiner Bio One) using a multidrop dispenser and incubated at 37 degrees C, 5% CO2, under a humidified atmosphere for 5 hours. Twenty-three nanoliters of compounds and controls (neutral control DMSO or positive control bortezomib at final concentration of 2.3 µM) were subsequently transferred by Kalypsys pintool. For primary screens, the MIPE collection was tested at 11-point dilutions (final concentrations range from 0.78 nM to 46 µM) and the NPC collection at 8-point dilutions (final concentrations range from 0.59 nM to 46 µM). Compounds tested in follow-up screens were assayed at 11-point dilutions. Cells were incubated for 48 hours, followed by addition of 3 µL of CellTiter-Glo (Promega). After a 15 min incubation at room temperature, samples were analyzed for luminescence intensity using a ViewLux High-throughput CCD imager equipped with clear filters.
For the molecule `CC(S)C(=O)NCC(=O)O` (stereo not given), the Potency result was “inactive”. Same read-out and setting: to `O=C1NC(=O)C(c2ccccc2[N+](=O)[O-])=C1Nc1ccc(O)c(Cl)c1` belongs “inactive”. Take `CCN(CCO)CCCC(C)Nc1ccnc2cc(Cl)ccc12` (stereo not given): the activity change, negative = cytotoxic was -4.93% [at 6.18 µM] (inactive). For the molecule `C[C@H](Cn1cnc2c(N)ncnc21)OCP(=O)(O)O`, the Potency entry is “inactive”.

Regarding `Cc1nc(Nc2ncc(C(=O)Nc3c(C)cccc3Cl)s2)cc(N2CCN(CCO)CC2)n1`, the Potency is 24.3 µM (active) and 12.3 µM (active). Same read-out and setting: under `CCOc1cc(CC(=O)N[C@@H](CC(C)C)c2ccccc2N2CCCCC2)ccc1C(=O)O` stands “inactive”.

For `C=CCc1cc(OC)c(O)c(C(=O)NCCO)c1`, the Potency entry was “inactive”. In the case of `O=C(CCc1ccc(O)cc1)c1c(O)cc(O)cc1O`, the Potency is 0.432 µM (active). As to `CCCCCCCCOc1ccccc1C(=O)Nc1ccc(C(=O)OCC[N+](C)(CC)CC)cc1`, the Potency result is “inactive”. Same read-out and setting: to `O=C(NCCO[N+](=O)[O-])c1cccnc1` belongs “inactive”; to `CC(=O)Nc1ccc(O)cc1`, “inactive”. Same read-out and setting: under `O=c1cc(N2CCOCC2)oc2c(-c3ccccc3)cccc12` stands 2.73 µM (active). Turning to `Clc1ccc2c(N3CCN(CCCN4CCN(c5ccnc6cc(Cl)ccc56)CC4)CC3)ccnc2c1`, the Potency result was “inactive”. Consider `CNC[C@@H](O)[C@@H](O)[C@H](O)[C@H](O)CO`, for which the Potency entry is “inactive”. For `Cc1ccc(C)c(OCCCC(C)(C)C(=O)O)c1`, the Potency entry is “inactive”.

`Cc1ccc(NC(=O)c2ccc(CN3CCN(C)CC3)cc2)cc1Nc1nccc(-c2cccnc2)n1`: the Potency was 17.4 µM (active). Same read-out and setting: under `COC(=O)[C@H](Cc1ccccc1)NC(=O)[C@@H](N)CC(=O)O` (H-Asp-Phe-OMe) stands “inactive”; under `COc1ccc(C2(C#N)CCC(C(=O)O)CC2)cc1OC1CCCC1` (stereo not given), “inactive”. On the same count and under the same terms, to `O=C(CS(=O)Cc1ccco1)NCC=CCOc1cc(CN2CCCCC2)ccn1` (stereo not given) belongs “inactive”; to `Nc1nc(Cl)nc2c1ncn2[C@H]1C[C@H](O)[C@@H](CO)O1`, 15.3 µM (active); to `CN1CCC(=C2c3ccccc3CCc3sccc32)CC1`, 12.3 µM (active). On the same count and under the same terms, under `CCOC(=O)C1=C(O)C(=O)N(Cc2ccccc2)C1` stands “inactive”. For the molecule `CCCOc1ccc2nc(NC(=O)OC)[nH]c2c1`, the Potency is 61.7 nM (active) and 13.7 nM (active).

Regarding `O=C(O)c1cccnc1Nc1cccc(C(F)(F)F)c1`, the Potency entry was “inactive”. Still for that read-out and setting: under `C[C@@H](N)C1CCC(C(=O)Nc2ccncc2)CC1` (stereo not given in full) stands “inactive”. In the case of `CCCS(=O)c1ccc2nc(NC(=O)OC)[nH]c2c1` (stereo not given), the Potency was 27.3 µM (active). Consider `C[C@H](Cc1ccc(O)c(O)c1)[C@@H](C)Cc1ccc(O)c(O)c1`, for which the Potency was 24.3 µM (active). Regarding `O=C(OC1C[C@H]2CC[C@@H](C1)[N+]21CCCC1)C(O)(c1ccccc1)c1ccccc1` (stereo not given in full), the Potency result is “inactive”. Regarding `CCC1=C(C)CN(C(=O)NCCc2ccc(S(=O)(=O)NC(=O)NC3CCC(C)CC3)cc2)C1=O` (stereo not given), the Potency entry is “inactive”. Same read-out and setting: under `Cc1cccc(C)c1OCC(=O)N[C@@H](Cc1ccccc1)[C@@H](O)C[C@H](Cc1ccccc1)NC(=O)[C@H](C(C)C)N1CCCNC1=O` stands 27.3 µM (active). Still for that read-out and setting: to `CNC[C@H](O)c1ccc(O)c(O)c1` belongs “inactive”; to `NCCCCNCCCN`, “inactive”; to `O=Nc1c(-c2c(O)[nH]c3cc(Br)ccc23)[nH]c2ccccc12`, 19.3 µM (active). On the same count and under the same terms, to `S=c1nc[nH]c2nc[nH]c12` belongs 2.19 µM (active) and 3.06 µM (active); to `CN(C)CCCC1(c2ccc(F)cc2)OCc2cc(C#N)ccc21` (stereo not given), “inactive”; to `Cc1cccc(CN2CCN(C(c3ccccc3)c3ccc(Cl)cc3)CC2)c1` (stereo not given), 24.6 µM (active) and 24.3 µM (active).

In the case of `CCOC(=O)c1c(C)n(C)c2ccc(O)cc12`, the Potency result was “inactive”. As to `CN(C)CCc1c[nH]c2ccc(Cn3cncn3)cc12`, the Potency result was “inactive”. Still for that read-out and setting: under `O=C(NOCC1CC1)c1ccc(F)c(F)c1Nc1ccc(I)cc1Cl` stands 19.3 µM (active); under `CCC[C@@H]1C[C@@H](C(=O)N[C@@H]([C@H]2O[C@H](SC)[C@H](O)[C@@H](O)[C@H]2O)[C@@H](C)O)N(C)C1`, “inactive”.
